Laboratory results taken from PubChem BioAssay (NCATS).
Inconclusive results are not listed. Activity calls are given as the source filed them. The call rests on the fitted dose curve; in most records, active means well fitted inhibition curve with a large enough effect in the main read-out, with a control signal flat (not every such curve was filed as active); inconclusive means small, poorly fitted or top-dose-only effect, or effect the other way, or a change in a side signal; inactive means no such curve, though single readings can be large or run the other way.

test: Nrf2 qHTS screen for inhibitors: Validation (AID 493153); settings: A549 ARE-Fluc reporter, 18-24 h; Potency: luciferase luminescence; viability change: measured here: cytotoxicity max response; luciferase luminescence, at 46.1 µM (top of the series); activity change, negative = inhibition: at the top concentration; on activity change, negative = inhibition: % of control where 0% means no effect
Outline: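 A549 cells carrying an ARE-driven firefly luciferase reporter, in 5% FBS OPTI-MEM, were treated with compounds in concentration-response for 18-24 h at 37°C. Viability was read by CellTiter-Fluor fluorescence, then Nrf2 activity by luciferase luminescence.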

| SMILES | activity change, negative = inhibition | viability change |
| --- | --- | --- |
| N[C@@H](CCCC(=O)O)C(=O)O | 3.68% (inactive) | 7.86% |
| CSC(N)=NCCC[C@H](N)C(=O)O | 2.17% (inactive) | -16.2% |
| NCCCCN=C(N)N | 0.182% (inactive) | -0.37% |
| C#CCn1c(=O)c2c(ncn2C)n(C)c1=O | -7.61% (inactive) | 4.85% |
| O=C(O)Cc1c[nH]c2ccc(O)cc12 | 7.6% (inactive) | 0.136% |
| COc1cc(N)c(Cl)cc1C(=O)OCCN1CCCCC1 | 33.7% (inactive) | -3.02% |
| c1ccc(C2CN3CCSC3=N2)cc1 (stereo unspecified) | 16.3% (inactive) | 5.53% |
| NCCS(=O)O | 6.38% (inactive) | 6.69% |
| Oc1ccc(Cn2cc[nH]c2=S)cc1 | 11.1% (inactive) | 0.593% |
| COc1ccc(-c2ccc(N)[n+](CCCC(=O)O)n2)cc1 | 1.96% (inactive) | 1.33% |
| CC(C)Cn1c(=O)n(C)c(=O)c2[nH]cnc21 | -4.79% (inactive) | 1.08% |
| Cn1cc(C(F)(F)F)nc1-c1ccc(OCC(O)CNCCOc2ccc(O)c(C(N)=O)c2)cc1 (stereo unspecified) | -1.9% (inactive) | 6.58% |
| Cn1c(=O)c2c(nc(/C=C/c3cccc(Cl)c3)n2C)n(C)c1=O | 1.63% (inactive) | 3.93% |
| Cn1cc(C(=O)OCC2CCN(CCNS(C)(=O)=O)CC2)c2ccccc21 | -8.21% (inactive) | -0.747% |
| NC/C=C\C(=O)O | -2.4% (inactive) | -0.476% |
| Nc1ccc(-c2nc3ccc(-c4nc5ccc(N)cc5[nH]4)cc3[nH]2)cc1 | -14.3% (inactive) | -10.2% |
| NC(=O)c1cc[n+](CC2=C(C(=O)O)N3C(=O)[C@@H](NC(=O)[C@@H](c4ccccc4)S(=O)(=O)[O-])[C@H]3SC2)cc1 | -6.83% (inactive) | 3.59% |
| N[C@@H](Cc1c[nH]c2ccccc12)C(=O)O | 11.4% (inactive) | -4.03% |
